The panel holds about 83,000 compounds, 20% with a hit somewhere; the sample as a whole holds those more often.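 For each line, cells grew in 96-well plates with the test compound present at a single concentration for 48 hours.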 A number with no mark means an inactive call. Calls of active or inactive are those of the source. The calls were made as follows: active = growth percent below 10; inactive = the rest.
Test system: M14 melanoma
Assay: NCI-60 one-dose screen, 48 h (100 = growth as untreated, 0 = no growth, -100 = all killed)
Settings: 10 µM unless noted

| Structure (SMILES) | growth |
| --- | --- |
| CCN1CCN(/C(=N\c2sc(-c3ccccc3)nc2-c2ccccc2)c2ccccc2)CC1 | 81.1% |
| CCCCN1C(=O)/C(=c2\sc3n(c2=O)C2C(NN=3)N(CC)C(=O)N2CC)c2cc(Cl)ccc21 (stereo not given) | 70.3% |
| O=C1C2=C(C(=O)c3c(O)cccc31)C(c1ccco1)c1sc(=O)[nH]c1S2 (stereo not given) | -97.6% (active) |
| COc1cc(/C=C/C(=O)c2ccc(C(F)(F)F)cc2)ccc1Oc1nc(NCCO)nc(N2CCOCC2)n1 | 97.6% |
| OC1CCN(CCCOc2c3ccc(Cl)cc3nc3c2oc2ccc(Cl)cc23)CC1 | -93.8% (active) |
| O=C(N/N=C/c1ccc([N+](=O)[O-])o1)c1[nH]c2ccc(Br)cc2c1-c1ccccc1 | -35.4% (active) |
| CCOC(=O)c1c(NC(=O)c2cccc(C(F)(F)F)c2)sc2cc(O)ccc12 | 101% |
| OC1CCN(CCCOc2c3ccccc3nc3c2oc2ccccc23)CC1 | -71.8% (active) |
| COc1ccc(C(=O)/C=C/c2ccc(OCc3ccc(Cl)cc3)c(OC)c2)cc1OC | 78.1% |
| CN(C)CCCNc1c2ccccc2nc2c1oc1ccc(Cl)cc12 | 27% |
| COc1ccc(NC2=CC(=O)C(C)=C(C)C2=O)cc1 | 95.6% |
| COc1ccc(-n2c(SCC(=O)Nc3ccc(-c4nc5ccccc5[nH]4)cc3)nc3ccccc3c2=O)cc1 | -26.7% (active) |
| C/C(=N\NC(N)=O)c1c(O)sc(=O)[nH]c1=O | 98.8% |
| OC1CCN(CCCOc2c3ccc(Cl)cc3nc3c2oc2ccccc23)CC1 | -84.2% (active) |
| NS(=O)(=O)c1ccc(Nc2nc(Nc3ccccc3)nc(-n3nc(-c4ccccc4)cc3-c3ccccc3)n2)cc1 | 26.5% |
| COc1cc(OC)c(C2C(Cl)C(=O)N2Nc2ncnc3ccccc23)cc1OC (stereo not given) | 88.6% |

| Structure (SMILES) | growth |
| --- | --- |
| CN(C)CCCOc1c2ccc(Cl)cc2nc2c1oc1ccc(Cl)cc12 | -49.5% (active) |
| CC1=C(C)C(=O)C(Nc2cccc(C(F)(F)F)c2)=C(Cl)C1=O | 85.2% |
| Cn1cc(-c2cc(N)n3nc(-c4cn(C)c5ccc(Br)cc45)cc3n2)c2cc(Br)ccc21 | 65.5% |
| O=c1[nH]c2ccc(Cl)cc2cc1CSc1ccccc1Nc1nccc(-c2ccc(Cl)cc2)n1 | 102% |
| CN1CCN(Cc2ccc(NC(=O)c3cncc(C#Cc4cnc5[nH]ncc5c4)c3)cc2C(F)(F)F)CC1 | 8.74% (active) |
| COc1cc(/C=C/C(=O)c2ccc(F)cc2)ccc1Oc1nc(NCCO)nc(N2CCOCC2)n1 | 84% |
| Clc1ccc2c(OCCCN3CCOCC3)c3oc4ccccc4c3nc2c1 | 30.3% |
| Oc1c(Cl)cc(Cl)c2ccc(CN3CCCCC3)nc12 | 8.72% (active) |
| CN(C)CCCOc1c2ccc(Cl)cc2nc2c1oc1ccccc12 | -84.2% (active) |
| CS(=O)(=O)c1ccc(-c2nc3ccccn3c2/C=N/Nc2nc(-c3ccc(Br)cc3)cs2)cc1 | 112% |
| C=CCn1c(SCC(=O)c2ccc(Br)cc2)nnc1-c1c[nH]c2ccccc12 | 97.4% |
| COc1cc(/C=C/C(=O)c2ccccc2)ccc1Oc1nc(NCCO)nc(N2CCOCC2)n1 | 99.3% |
| CC(C)NC(=O)c1cc(-c2ccc(NC(=O)Nc3ccc(N4CCOCC4)c(C(F)(F)F)c3)cc2)nc2cccnc12 | 73.2% |
| O=C(N/N=C/c1ccco1)c1[nH]c2ccc(Br)cc2c1-c1ccccc1 | 11.6% |
| O=C(CSc1nccc(=O)[nH]1)Nc1ccc(-c2nc3ccccc3[nH]2)cc1 | 110% |

Test system: HCT-15 colon
Assay: as above
Settings: 10 µM unless noted

| Structure (SMILES) | growth |
| --- | --- |
| CCN1CCN(/C(=N\c2sc(-c3ccccc3)nc2-c2ccccc2)c2ccccc2)CC1 | 38.1% |
| CCCCN1C(=O)/C(=c2\sc3n(c2=O)C2C(NN=3)N(CC)C(=O)N2CC)c2cc(Cl)ccc21 (stereo not given) | 43.9% |
| O=C1C2=C(C(=O)c3c(O)cccc31)C(c1ccco1)c1sc(=O)[nH]c1S2 (stereo not given) | 10.8% |
| COc1cc(/C=C/C(=O)c2ccc(C(F)(F)F)cc2)ccc1Oc1nc(NCCO)nc(N2CCOCC2)n1 | 70.5% |
| OC1CCN(CCCOc2c3ccc(Cl)cc3nc3c2oc2ccc(Cl)cc23)CC1 | -83% (active) |
| Nc1c(C(=O)Nc2ccc(Cl)cc2)sc2nc(-c3cnccn3)cc(-c3cccs3)c12 | 62.5% |
| O=C(N/N=C/c1ccc([N+](=O)[O-])o1)c1[nH]c2ccc(Br)cc2c1-c1ccccc1 | 9.3% (active) |
| Cc1ccc(-c2nc(C(Cl)Cl)nc3cc(-c4ccccc4)nn23)cc1 | 5.49% (active) |
| CCOC(=O)c1c(NC(=O)c2cccc(C(F)(F)F)c2)sc2cc(O)ccc12 | 92.8% |
| OC1CCN(CCCOc2c3ccccc3nc3c2oc2ccccc23)CC1 | -8.3% (active) |
| COc1ccc(C(=O)/C=C/c2ccc(OCc3ccc(Cl)cc3)c(OC)c2)cc1OC | 34.2% |
| CN(C)CCCNc1c2ccccc2nc2c1oc1ccc(Cl)cc12 | -31.1% (active) |
| COc1ccc(NC2=CC(=O)C(C)=C(C)C2=O)cc1 | 89% |
| COc1ccc(-n2c(SCC(=O)Nc3ccc(-c4nc5ccccc5[nH]4)cc3)nc3ccccc3c2=O)cc1 | -11% (active) |
| C/C(=N\NC(N)=O)c1c(O)sc(=O)[nH]c1=O | 97.1% |
| OC1CCN(CCCOc2c3ccc(Cl)cc3nc3c2oc2ccccc23)CC1 | -31.7% (active) |
| NS(=O)(=O)c1ccc(Nc2nc(Nc3ccccc3)nc(-n3nc(-c4ccccc4)cc3-c3ccccc3)n2)cc1 | 18.3% |
| COc1cc(OC)c(C2C(Cl)C(=O)N2Nc2ncnc3ccccc23)cc1OC (stereo not given) | 101% |
| CN(C)CCCOc1c2ccc(Cl)cc2nc2c1oc1ccc(Cl)cc12 | -80.5% (active) |
| Cc1[nH]nc2ncc(C#Cc3cncc(C(=O)Nc4ccc(CN5CCN(C)CC5)c(C(F)(F)F)c4)c3)cc12 | 12.5% |

| Structure (SMILES) | growth |
| --- | --- |
| CC1=C(C)C(=O)C(Nc2cccc(C(F)(F)F)c2)=C(Cl)C1=O | 65.7% |
| Cn1cc(-c2cc(N)n3nc(-c4cn(C)c5ccc(Br)cc45)cc3n2)c2cc(Br)ccc21 | 41.7% |
| O=c1[nH]c2ccc(Cl)cc2cc1CSc1ccccc1Nc1nccc(-c2ccc(Cl)cc2)n1 | 91.5% |
| COc1ccc(-c2nc3ccc(-c4nnc(SCC(=O)Nc5ccc(C(=O)/C=C/c6ccccc6)cc5)o4)cc3[nH]2)cc1OC | 91.8% |
| N#Cc1nc(-c2ccccc2)oc1S(=O)(=O)N1CCN(CCc2ccccn2)CC1 | -27.2% (active) |
| CN1CCN(Cc2ccc(NC(=O)c3cncc(C#Cc4cnc5[nH]ncc5c4)c3)cc2C(F)(F)F)CC1 | 19.4% |
| COc1cc(/C=C/C(=O)c2ccc(F)cc2)ccc1Oc1nc(NCCO)nc(N2CCOCC2)n1 | 39.2% |
| Clc1ccc2c(OCCCN3CCOCC3)c3oc4ccccc4c3nc2c1 | 20.3% |
| O=C(c1ccc(O)cc1)C1[C@H](c2ccc(Cl)cc2)[C@@H](c2ccccc2)NC12C(=O)Nc1ccc(Cl)cc12 (stereo not given in full) | 28.9% |
| Nc1cc(-c2c[nH]c3ccccc23)nc2cc(-c3c[nH]c4ccccc34)nn12 | 6.35% (active) |
| Oc1c(Cl)cc(Cl)c2ccc(CN3CCCCC3)nc12 | 26.7% |
| CN(C)CCCOc1c2ccc(Cl)cc2nc2c1oc1ccccc12 | -21.6% (active) |
| CS(=O)(=O)c1ccc(-c2nc3ccccn3c2/C=N/Nc2nc(-c3ccc(Br)cc3)cs2)cc1 | 92.6% |
| C=CCn1c(SCC(=O)c2ccc(Br)cc2)nnc1-c1c[nH]c2ccccc12 | 99% |
| COc1cc(/C=C/C(=O)c2ccccc2)ccc1Oc1nc(NCCO)nc(N2CCOCC2)n1 | 90.9% |
| COC1CCN(Cc2ccc3c(NNC(=O)c4cnccn4)nc4cc(F)ccc4n23)C1 (stereo not given) | 28.7% |
| CC(C)NC(=O)c1cc(-c2ccc(NC(=O)Nc3ccc(N4CCOCC4)c(C(F)(F)F)c3)cc2)nc2cccnc12 | 68.1% |
| O=C(N/N=C/c1ccco1)c1[nH]c2ccc(Br)cc2c1-c1ccccc1 | 10.4% |
| O=C(CSc1nccc(=O)[nH]1)Nc1ccc(-c2nc3ccccc3[nH]2)cc1 | 108% |
